APE1 inh-1 – qHTS Assay for Inhibitors of the Human Apurinic/apyrimidinic Endonuclease 1 (APE1). DNA repair nuclease/redox regulator APEX1 (Homo sapiens), P27695. recombinant APE1, TAMRA/BHQ-2 abasic DNA cleavage fluorescence. Potency, µM (top dose mostly 65.8 µM), for inactives: top-dose activity change, negative = inhibition, usual class: inhibitors. actives 0.35% (n = 350,000);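 note: plate controls were vehicle for no effect and reference inhibitor for full effect; nearly all actives have a fitted effect of over 55% in size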
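APE1 at 0.75 nM final was preincubated with compound 15 min at room temperature, then 50 nM double-stranded THF abasic-site substrate (5'-TAMRA/3'-BHQ-2) was added. Fluorescence (ex 525/em 598 nm) was read kinetically; third-minus-first read gave activity.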
WRN inhibitor – qHTS for Inhibitors of WRN Helicase | Potency, µM (titrated, usually from 114 µM), inactives show at the highest dose activity change, negative = inhibition, most hits filed as inhibitors | actives 0.46% (n = 360,000) | WRN helicase unwinding, fluorescent forked duplex, kinetic | AID 651768, 2012 | Bifunctional 3'-5' exonuclease/ATP-dependent helicase WRN (Homo sapiens), Q14191; note: % is set by controls: 0 for no effect and ±100 for the full control effect; nearly all actives have a fitted effect of over 55% in size
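WRN at 20 nM final was preincubated with compound for 15 min at room temperature; reaction started with 100 nM forked duplex oligonucleotide carrying fluorophore and quencher plus 2 mM ATP (final). Unwinding followed kinetically by red fluorescence (ex 525/em 598 nm).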
RECQ1 inh-1 – qHTS Assay for Inhibitors of RecQ-Like Dna Helicase 1 (RECQ1). actives 0.54% (n = 240,000). AID 2549, 2010. RECQ1 DNA unwinding, red fluorescence kinetic read. Potency, µM (titrated, usually from 57.3 µM), inactives show at the top dose activity, negative = inhibition, usual class: inhibitors;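 note: plate controls were vehicle for no effect and no enzyme for full effect; nearly all actives have a fitted effect of over 30% in size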
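50 nM RECQ1T1 preincubated 15 min with compound in Tris pH 8.0 buffer with MgCl2, DTT, Tween-20 and 2.5 ug/ml poly(dI-dC); started with 200 nM TAMRA/BHQ-2 forked duplex and 2 mM ATP. Unwinding read as fluorescence (525/598 nm), two reads 2 h apart.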
L3MBTL1 inh-1 – qHTS Assay for the Inhibitors of L3MBTL1; Lethal(3)malignant brain tumor-like protein 1 (Homo sapiens), Q9Y468; AlphaScreen L3MBTL1–H3K9me1 peptide binding; Potency, µM (doses to about 57.1 µM), for the others: at the highest dose activity, negative = inhibition, most hits filed as inhibitors; actives 0.66% (n = 230,000); note: % is set by controls: 0 for no effect and ±100 for the full control effect; nearly all actives have a fitted effect of over 60% in size
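First, the protein-peptide complex forms for 30 min at room temperature (L3MBTL1 50 nM, biotinylated H3K9me1 peptide 75 nM). Next, compounds are pin-transferred and incubated 30 min. Finally, AlphaScreen beads are added and read after 30 min.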
BLM inh-1 – qHTS Assay for Inhibitors of Bloom's syndrome helicase (BLM); RecQ-like DNA helicase BLM (Homo sapiens), P54132; recombinant BLM DNA unwinding, fluorescence dequenching; Potency, µM (series often up to 56.1 µM), for the others: at the highest dose activity change, negative = inhibition, actives largely listed as inhibitors; actives 0.2% (n = 350,000); AID 2528, 2010;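 note: plate controls were vehicle for no effect and no enzyme for full effect; nearly all actives have a fitted effect of over 35% in size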
Target sequence (P54132 whole entry, looked up): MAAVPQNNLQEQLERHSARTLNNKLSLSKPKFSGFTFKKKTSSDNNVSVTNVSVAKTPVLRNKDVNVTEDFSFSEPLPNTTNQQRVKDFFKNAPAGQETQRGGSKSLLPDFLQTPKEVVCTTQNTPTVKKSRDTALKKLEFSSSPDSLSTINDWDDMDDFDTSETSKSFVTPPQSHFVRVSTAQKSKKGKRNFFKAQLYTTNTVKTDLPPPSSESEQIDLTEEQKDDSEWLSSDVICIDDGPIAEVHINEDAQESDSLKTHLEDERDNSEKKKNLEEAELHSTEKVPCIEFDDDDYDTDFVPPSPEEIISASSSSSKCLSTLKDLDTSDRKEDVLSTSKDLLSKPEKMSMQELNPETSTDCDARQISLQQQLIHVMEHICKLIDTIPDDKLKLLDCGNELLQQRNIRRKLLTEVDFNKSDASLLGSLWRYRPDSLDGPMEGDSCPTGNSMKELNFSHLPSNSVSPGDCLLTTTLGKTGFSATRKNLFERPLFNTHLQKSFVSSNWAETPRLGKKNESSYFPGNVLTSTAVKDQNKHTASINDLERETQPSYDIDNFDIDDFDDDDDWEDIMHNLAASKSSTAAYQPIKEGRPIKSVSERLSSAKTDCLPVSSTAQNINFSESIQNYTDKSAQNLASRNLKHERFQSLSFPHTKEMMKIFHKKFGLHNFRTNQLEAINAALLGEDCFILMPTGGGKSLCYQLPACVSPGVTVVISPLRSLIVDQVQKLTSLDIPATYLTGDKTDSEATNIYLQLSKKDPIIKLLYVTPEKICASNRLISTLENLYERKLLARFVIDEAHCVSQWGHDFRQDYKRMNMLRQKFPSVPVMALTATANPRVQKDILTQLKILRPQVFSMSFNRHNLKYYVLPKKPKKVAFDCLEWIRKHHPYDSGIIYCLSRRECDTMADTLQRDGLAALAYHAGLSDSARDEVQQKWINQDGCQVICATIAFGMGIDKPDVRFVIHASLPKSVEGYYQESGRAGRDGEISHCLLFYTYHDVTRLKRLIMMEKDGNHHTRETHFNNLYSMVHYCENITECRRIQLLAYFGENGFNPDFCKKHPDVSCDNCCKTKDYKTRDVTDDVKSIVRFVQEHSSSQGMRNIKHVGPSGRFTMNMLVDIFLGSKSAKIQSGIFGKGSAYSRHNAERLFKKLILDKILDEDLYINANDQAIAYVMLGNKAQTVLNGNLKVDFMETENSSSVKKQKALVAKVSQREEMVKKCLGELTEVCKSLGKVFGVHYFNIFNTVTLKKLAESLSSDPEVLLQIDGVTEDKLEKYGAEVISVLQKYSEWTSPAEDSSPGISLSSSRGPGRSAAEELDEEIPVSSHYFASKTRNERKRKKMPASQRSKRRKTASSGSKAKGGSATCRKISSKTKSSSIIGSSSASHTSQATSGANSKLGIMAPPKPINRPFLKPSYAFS
FEN1 inhibitor – qHTS Assay for the Inhibitors of Human Flap endonuclease 1 (FEN1) | P39748 | Recombinant FEN1 flap cleavage, fluorescence, 15 min | Potency, µM (top dose mostly 114 µM), without a hit: at the top dose activity change, negative = inhibition, hits mostly inhibitors | actives 0.35% (n = 390,000) | AID 588795, 2011; note: % is set by controls: 0 for no effect and ±100 for the full control effect; nearly all actives have a fitted effect of over 65% in size
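Recombinant FEN1 (10 nM) was preincubated with pin-transferred compounds for 15 min at room temperature, then flap DNA substrate (50 nM final) was added. Plates were read at 0 and 15 min, and normalized concentration–response data were fitted to a four-parameter Hill equation.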
DNA dye displace – Counterscreen for APE1 Inhibitors: Fluorescent Dye Displacement Assay; shares compounds with APE1 inh-1; DNA fluorescent dye displacement counterscreen, fluorescence; Potency, µM (highest dose often 28.5 µM), for inactives: at the top dose activity change, negative = inhibition, usual class: inhibitors; actives 7% (n = 480); AID 2564, 2010;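 note: loss of thiazole orange fluorescence as the dye is displaced from duplex DNA; 0% = ThO with dsDNA and no compound and -100% = ThO without dsDNA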
Endo IV inh – Counterscreen for APE1 Inhibitors: qHTS Assay for Inhibitors of Endonuclease IV; shares compounds with APE1 inh-1; E. coli Endo IV, fluorogenic AP-site DNA cleavage; Potency, µM (titrated, usually from 27.1 µM), inactives show at the top dose activity change, negative = inhibition, hits mostly inhibitors; actives 4% (n = 560); AID 2565, 2010;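 note: plate controls were uninhibited enzyme wells for no effect and no enzyme buffer wells for full effect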
APE1 inh-2 – Confirmation qHTS Assay for Inhibitors of the Human Apurinic/apyrimidinic Endonuclease 1 (APE1); Potency, µM (doses to about 57.1 µM), inactives show top-dose activity change, negative = inhibition, hits mostly inhibitors; purified APE1, fluorogenic abasic-site DNA cleavage; actives 44% (n = 750); shares compounds with APE1 inh-1; note: % is set by controls: 0 for no effect and ±100 for the full control effect; nearly all actives have a fitted effect of over 30% in size
APE1 FP – qHTS FP-Based Assay for Inhibitors of the Human Apurinic/apyrimidinic Endonuclease 1 (APE1); shares compounds with APE1 inh-1; APE1 binding to TAMRA-labelled double-stranded DNA, fluorescence polarization displacement; Potency, µM (titrated, usually from 28.5 µM), for inactives: at the highest dose activity, negative = inhibition, hits mostly inhibitors; actives 7% (n = 480); AID 2573, 2010; note: % is set by controls: 0 for no effect and ±100 for the full control effect
BLM inh-2 – qHTS Confirmation Assay for Inhibitors of Bloom's syndrome helicase (BLM). shares compounds with BLM inh-1. BLM DNA unwinding, fluorescence quenching, biochemical. Potency, µM, for the others: max response, negative = inhibition, most hits filed as inhibitors. actives 40% (n = 220);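 note: strand separation dequenches TAMRA so unwinding raises red fluorescence; series mostly up to about 69 µM; % is set by controls: 0 for no effect and ±100 for the full control effect; nearly all actives have a fitted effect of over 45% in size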
RECQ1 conf – Confirmation qHTS Assay for Inhibitors of RecQ-Like Dna Helicase 1 (RECQ1) | actives 28% (n = 610) | AID 2708, 2010 | shares compounds with RECQ1 inh-1 | Potency, µM (series often up to 229 µM), for inactives: top-dose activity change, negative = inhibition, most hits filed as inhibitors | RECQ1 helicase DNA unwinding, fluorescence; note: % is set by controls: 0 for no effect and ±100 for the full control effect; nearly all actives have a fitted effect of over 45% in size
RECQ1 ADP FP – Counterscreen for RECQ1 Inhibitors: ADP Fluorescence Polarization Displacement Assay; actives 27% (n = 530); shares compounds with RECQ1 inh-1; ADP fluorescence polarization displacement counterscreen; Potency, µM (top dose mostly 228 µM), inactives show at the top dose activity change, negative = inhibition, most hits filed as inhibitors; AID 2711, 2010; note: % is set by controls: 0 for no effect and ±100 for the full control effect; nearly all actives have a fitted effect of over 45% in size
RECQ1 inh-2 – Confirmation qHTS Assay for Inhibitors of RecQ-Like Dna Helicase 1 (RECQ1) - Round 2 Cherry Picks; actives 15% (n = 1,100); shares compounds with RECQ1 inh-1; recombinant RECQ1 DNA unwinding, red fluorescence; Potency, µM (titrated, usually from 119 µM), inactives show at the highest dose activity, negative = inhibition, actives largely listed as inhibitors; note: % is set by controls: 0 for no effect and ±100 for the full control effect; nearly all actives have a fitted effect of over 50% in size
L3MBTL1 inh-2 – qHTS Assay for the Inhibitors of L3MBTL1: Hit Validation; Potency, µM, actives largely listed as inhibitors; L3MBTL1 methyl-lysine binding inhibition, biochemical qHTS; shares compounds with L3MBTL1 inh-1; actives 91% (n = 500); note: nearly all actives have a fitted effect of over 70% in size
L3MBTL1 ctr – qHTS Assay for the Inhibitors of L3MBTL1: Hit Validationin AlphaScreen Counterscreen; 500 tested, under 10 active; Potency, µM (highest dose often 57.1 µM), for the others: top-dose activity change, negative = inhibition, actives largely listed as inhibitors; shares compounds with L3MBTL1 inh-1; AlphaScreen counterscreen, signal inhibition; note: 0% is about no effect
* hit, by the source's call; i = inactive; ? = inconclusive; . = not tested or not shown; [ ] = another dose, or the depositor's remark. Rows were chosen to be rich in hits. Some 1% of all compounds tested hit in one or more screens of this group. Calls come from the whole dose curve; as a rule, active = well fitted curve in the direction sought with a large enough effect; inconclusive = small, poorly fitted or top-dose-only effect, or another doubt; inactive = no such curve, though single readings can be large; an effect the other way counts as inactive or inconclusive. Potency is the fitted concentration of half-maximal effect.

SMILES	APE1 inh-1	WRN inhibitor	RECQ1 inh-1	L3MBTL1 inh-1	BLM inh-1	FEN1 inhibitor	DNA dye displace	Endo IV inh	APE1 inh-2	APE1 FP	L3MBTL1 inh-2	L3MBTL1 ctr	others
c1ccc(Nc2cccc3c(Nc4ccccc4)cccc23)cc1	-7%	-6%	?	.	-20%	-8%	.	.	.	.	.	.	RECQ1 inh-2=-15%
Cc1ccc(-c2nn3c(C)nnc3s2)cc1NC(=O)c1ccc(-c2cccc(Cl)c2)o1	9%	50µM*	13µM*	22µM*	-14%	?	.	.	.	.	7.5*	2%	BLM inh-2=-12%;RECQ1 ADP FP=29%[91.9 µM];RECQ1 inh-2=?
CCOC(=O)CNS(=O)(=O)c1cc(-c2nn(C)c(=O)c3ccccc23)ccc1C	35µM*	-29%	-3%	28µM*	1%	0%	-7%	9%	10µM*	-14%	?	?
N#C/C(=C\c1ccc(O)c(O)c1)C(=O)c1ccc(O)c(O)c1	0.095µM*	0.17µM*	1.6µM*	0.5µM*	.	1.4µM*	.	?	0.2µM*	.	0.075*	?
CCN(c1ccccc1)S(=O)(=O)c1cc(C(=O)OC(C)C(=O)Nc2ccc3c(c2)OCCO3)ccc1C (stereo not given)	11µM*	-10%[11.6 µM]	-12%	-17%	-14%	1%	18%	-7%	14µM*	?	.	.
Cc1ccc(/C=c2\sc3nc(-c4ccccc4Br)nn3c2=O)o1	13µM*	?	?	.	-21%	?	?	8%	-26%[24.4 µM]	14%	.	.	RECQ1 inh-2=32%
COc1ccc(N2Cc3cccc(C(=O)N4CCN(C(=O)c5ccco5)CC4)c3C2=O)cc1	11µM*	50µM*	10µM*	28µM*	18µM*	-13%	.	.	28µM*	.	2.7*	-16%	BLM inh-2=23µM*;RECQ1 conf=40µM*;RECQ1 ADP FP=?;RECQ1 inh-2=16µM*
Nc1cc2nc3ccccc3oc-2cc1=O	1%	-1%[11.6 µM]	?	?	-14%	?	.	.	.	.	.	.	RECQ1 inh-2=?
O=C(O)c1cc(-c2ccc(/C=C3\NC(=O)N(c4ccccc4)C3=O)o2)ccc1Cl	25µM*	?	25µM*	20µM*	5%	?	.	.	?	.	3*	3%
COc1ccc(/C=N/NC(=O)c2cccc(NC(=O)c3ccc(F)cc3)c2)c(C(=O)O)c1OC	15%	-19%	i	.	-12%	3%	.	.	-9%	.	.	.
N#C/C(=C/c1cccn1-c1cccc(C(=O)O)c1)c1ccc(Cl)cc1	11µM*	-10%[11.6 µM]	?	25µM*	-25%	7%	?	-6%	5µM*	1%	24*	?	RECQ1 inh-2=45µM*
O=C(Nc1ccc([N+](=O)[O-])cc1)Nc1ccc2[nH]c(=O)[nH]c2c1	?	-23%	-27%	3%	-24%	-17%	-18%	-3%	?	11%	.	.
COC(=O)C1=C(C(=O)OC)[C@@H]2N(Cc3ccccc3)c3ccccc3[C@@]23C[C@@H](C(=O)OC)N=C3N1	-3%[12.4 µM]	-8%	?	.	0%[12.4 µM]	-5%	.	.	.	.	.	.	RECQ1 inh-2=-8%
